This is part of a sample that, as a whole, favours compounds with a hit. Of some 79,000 tested, about 15% had one in any assay. No stated cut-off is given here; in the data, active means growth inhibition above about 70%; inactive means the rest.
Columns and labels:
[1] = NCI Yeast Anticancer Drug Screen. Data for the rad50 strain (AID 155);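 further: 0% = growth of vehicle-only cultures of the same strain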; settings: S. cerevisiae rad50 strain growth inhibition; at 50.0 µM; hits give high values
Procedure, shortened: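 Readout: growth inhibition relative to vehicle-treated cultures. Compound exposure was carried out in a genetically defined yeast strain deficient in DNA damage repair.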

[2] = NCI Yeast Anticancer Drug Screen. Data for the sgs1 mgt1 strain (AID 161);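 further: 0% = growth of cultures given vehicle only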; settings: S. cerevisiae sgs1 mgt1 strain, at 50.0 µM, hits give high values
Procedure, shortened: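 Percent growth inhibition was derived by comparing compound-exposed mutant yeast with vehicle-exposed cultures. The strain carries alterations in DNA damage repair.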

[3] = NCI Yeast Anticancer Drug Screen. Data for the cln2 rad14 strain (AID 165);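 further: 0% = growth equal to vehicle treated cultures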; settings: S. cerevisiae cln2 rad14 strain, at 50.0 µM, hits give high values
Procedure, shortened: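 Yeast strain cln2 rad14, bearing defects in cell cycle control and DNA repair, serves as the test system; values reflect growth inhibition compared with vehicle.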

[4] = NCI Yeast Anticancer Drug Screen. Data for the bub3 strain (AID 167); settings: S. cerevisiae bub3 mutant strain, at 50.0 µM, hits give high values
Procedure, shortened: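 Readout: yeast growth inhibition, expressed relative to vehicle-only wells. The test organism is a mutant strain from a panel with lesions in DNA repair or checkpoint genes.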

[5] = NCI Yeast Anticancer Drug Screen. Data for the mlh1 rad18 strain (AID 175); settings: S. cerevisiae mlh1 rad18 strain growth inhibition; at 50.0 µM; hits give high values
Procedure, shortened: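 Steps: expose repair-defective yeast to compound; measure growth; express inhibition against vehicle-treated controls.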

[6] = NCI Yeast Anticancer Drug Screen. Data for the mec2-1 strain (AID 157); settings: S. cerevisiae mec2-1 strain, at 50.0 µM, hits give high values
Procedure, shortened: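 Using mec2-1 yeast: add compound, measure growth, express inhibition versus vehicle-treated cultures.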

Measured: growth inhibition

C=C1CC/C=C(\C)C(=O)C[C@@H]2[C@@H]1CC2(C)C
inactive: [1] 5.85% | [2] 20.2% | [3] 18.6% | [4] 15.3% | [5] -43.1%

CN(C)CCN(C)CC(C)(C)C(=O)/C=C/c1ccc(Cl)cc1
inactive: [1] 27.9% | [2] 9% | [3] -2.65% | [4] 19.7% | [5] 31.8%

O=C(O)C(Cc1ccccc1)C(=O)O
inactive: [1] 5.8% | [2] -27.7% | [3] -33% | [4] -18.4% | [5] -7.2%

O=[N+]([O-])c1ccc(O)c(S(=O)(=O)O)c1
inactive: [1] 8.55% | [2] 7.65% | [3] 15.7% | [4] -0.45% | [5] 4.1%

Cc1cc2nc(CC(=O)c3cccc([N+](=O)[O-])c3)c(=O)[nH]c2cc1C
inactive: [1] 22.2% | [2] 7.1% | [3] 20.5% | [4] -6.15% | [5] 39.5%

COc1ccccc1NC(=O)C1=C(C)NC(C)=C(C(=O)Nc2ccccc2OC)C1c1cccc([N+](=O)[O-])c1
inactive: [1] -3.3% | [2] -8.05% | [3] -3.9% | [4] 20.4% | [5] 11.3%

CC(=O)c1ccc2c(ccc3ccccc32)c1
inactive: [1] -13.1% | [2] -12.6% | [3] -14.6% | [4] -5.4%

CC(=O)CC(=O)N(C)C
inactive: [1] 0.3% | [2] 6.9% | [3] -13.9% | [4] -2.5% | [5] 24.2%

Cc1cc(O)ccc1O
inactive: [1] 31% | [2] 7% | [3] -5.05% | [5] 42.3%

O=C(c1ccc(O)cc1)c1ccc(O)cc1
inactive: [1] 30.4% | [2] 15.2% | [3] -49.1% | [4] -9.15% | [5] 17.2%

Cc1ccncc1C(N)=O
inactive: [1] -1.4% | [2] -9.55% | [3] -0.85% | [5] 3.3%

O=S(=O)(O)CC(O)CN1CCN(CCO)CC1 (stereo not drawn)
inactive: [1] -18.9% | [2] -36.8% | [3] 5.45% | [4] -23.9% | [5] -6.3%

OCCN1CCOCC1
inactive: [6] -2.05% | [2] 1.4% | [4] 7% | [5] 27.2%

CN(C)C(=O)Oc1cccc([N+](C)(C)C)c1
inactive: [6] -8.2% | [2] 5.95% | [3] -60.9% | [4] 0.2% | [5] -5.35%

Cc1c(O)cccc1O
inactive: [6] -17.4% | [2] 7.8% | [3] 7.1% | [4] -8.2% | [5] -8.3%

N#CCc1ccc([N+](=O)[O-])cc1
inactive: [6] 8.3% | [2] -13.5% | [3] -2.1% | [4] 15.2% | [5] -6.3%

CCCCN(CCCC)CCCO
inactive: [6] -24.5% | [2] -11.3% | [3] -27.7% | [4] -2.7% | [5] -21.1%

C/C(=C\c1cc(Cl)ccc1OCC(=O)O)[N+](=O)[O-]
inactive: [6] 56.1% | [2] 44.5% | [3] 26.9% | [4] 40.8% | [5] 56.2%

CCCC[P+](c1ccccc1)(c1ccccc1)c1ccccc1
inactive: [6] 40% | [2] 48.4% | [3] 37.2% | [4] 33.1% | [5] 65.2%

CCOc1ccc2[nH]c(=S)sc2c1
inactive: [6] 12.9% | [2] 29.9% | [3] 15.5% | [4] -1.5% | [5] 21.4%

O=[N+]([O-])c1ccc(-c2ncc(-c3ccc(Br)cc3)o2)cc1
inactive: [6] -3.3% | [2] 21.9% | [3] 11.6% | [4] 17.2% | [5] 3.45%

Brc1cnc2ccccc2c1
inactive: [6] 9.05% | [2] 26.7% | [3] -7.65% | [4] -2.55% | [5] 22.2%

Sc1ccc(Nc2c3ccccc3nc3ccccc23)cc1
inactive: [6] 33.6% | [2] 14.9% | [3] 7.3% | [5] 54.6%

Nc1nc(N)c(N=Nc2ccc(C(=O)O)cc2)c(N)n1
inactive: [6] 7.35% | [3] 19.6% | [4] 19% | [5] 22.4%

OCc1cccc2ccccc12
inactive: [6] 25.9% | [2] 13.9% | [3] -27.4% | [4] 3.6% | [5] 24.5%

CCCCCCCCCCCCCC(=O)Oc1ccc[nH]c1=O
inactive: [6] -19.6% | [2] -15.9% | [3] 11% | [4] 0.65% | [5] 0.7%

CC(C)CCOC(=O)c1ccccc1
inactive: [6] -22.5% | [2] -34.1% | [3] -68.9% | [4] -29.1% | [5] -22.9%

Nc1nc2c(c(-c3nc(N)nc4c3CCc3ccccc3-4)n1)CCc1ccccc1-2
inactive: [6] -12.6% | [4] -20.5% | [5] 2.9%

CCN(CC)C(=O)/C=C(/C)c1ccccc1
inactive: [6] -2.65% | [3] -6.95% | [4] 4.25% | [5] -29.8%

Cc1ccc(N)cc1[N+](=O)[O-]
inactive: [6] 2% | [2] 6.2% | [3] 18.2% | [4] 15.4% | [5] 15.8%

CCCCC(=O)c1ccc(OC)cc1
inactive: [6] -8.4% | [2] 2.75% | [3] 6.75% | [4] -8.3% | [5] -6.4%

CCCNC(=O)c1ccc(S(N)(=O)=O)cc1
inactive: [2] -13.2% | [3] -4.55% | [4] 2.55% | [5] -0.25%

O=C(NC1CCCCC1)OCc1c(COC(=O)NC2CCCCC2)c(-c2ccc(Cl)c(Cl)c2)n2c1CCC2
inactive: [6] 7.1% | [2] 27.4% | [3] 43.3% | [4] -5.3% | [5] 6.9%

O=C1Cc2cc(O)ccc2O1
inactive: [6] -28.2% | [2] -48.6% | [3] -0.85% | [4] -32% | [5] -8.75%

CCCCC(CC)COC(C)=O (stereo not drawn)
inactive: [6] -13.5% | [2] 2.15% | [3] 5.2% | [4] 12% | [5] 13.8%

C/C(=N\NC(=O)c1ccccc1N)c1ccccc1O
inactive: [6] -7.75% | [2] 26.6% | [3] 4.5% | [4] 26.1% | [5] 21.7%

CN(C)CCC(=O)c1ccc(O)cc1
inactive: [6] 8.65% | [2] 3.25% | [3] -22.2% | [4] -14.8% | [5] -9.45%

O=C(O)CNC(=O)c1ccccc1
inactive: [6] -4.45% | [3] -50.1% | [4] -25% | [5] -47.6%

CCOc1ccc(I)cc1
inactive: [6] 11.8% | [2] -17.5% | [3] 36.8% | [4] -0.75% | [5] -11.7%

CCCCC/C=N/Nc1nc(C)cc(=O)[nH]1
inactive: [6] -5.6% | [2] -8.95% | [4] -2.9% | [5] 4.4%

COc1cc(CN)ccc1O
inactive: [6] -6.25% | [2] -8.75% | [3] 10.7% | [5] 12.2%

c1ccc(CN2COc3c(ccc4c3OCN(Cc3ccccc3)C4)C2)cc1
inactive: [6] 20.8% | [3] -22.7% | [4] 9.7% | [5] 8.3%

CN(C)c1ccc(C(c2ccc(O)cc2)c2ccc(N(C)C)cc2)cc1
inactive: [2] -17.9% | [3] -38.6% | [4] -3% | [5] -6.5%

[O-][N+](=Nc1cccc(Cl)c1)c1cccc(Cl)c1
inactive: [6] -30.9% | [2] 24.9% | [3] 16.1% | [4] 21.2% | [5] 15.1%

C#CCSc1nnnn1-c1ccc(Br)c(C)c1
inactive: [6] 1.3% | [2] 34.5% | [3] 22.3% | [4] 32.6% | [5] 7.1%

O=S(=O)(O)c1ccc(Cl)c(Cl)c1
inactive: [6] -15% | [2] -3.4% | [3] 15.4% | [4] -19.5% | [5] -2.25%

CC(CN1CCCCC1)NC(=O)c1scnc1-c1ccccc1 (stereo not drawn)
inactive: [6] -10% | [2] -9.15% | [3] -2.5% | [4] -1.55% | [5] -4.55%

COc1ccc2c(c1)CCc1c-2n[nH]c1-c1[nH]nc2c1CCc1cc(OC)ccc1-2
inactive: [6] 0.35% | [2] -11.2% | [3] -5.55% | [5] -5%

CC(=O)OC(C(=O)O)c1ccccc1 (stereo not drawn)
inactive: [6] -12.1% | [2] 0.25% | [3] 13.8% | [4] -8% | [5] 23.5%

CCO/C=C1\SC(=S)N(c2cccc(C)c2)C1=O
inactive: [6] 13.7% | [2] 1.25% | [3] 13.2% | [4] 14.9% | [5] 16.9%

O=C(Nc1ccccc1C(=O)NCC1CC1)c1cccs1
inactive: [6] -29.9% | [3] 5.35% | [4] 5.9% | [5] -1.6%

Reference: PubChem BioAssay (NCI)
